From PubChem BioAssay (NCI) come the findings set out here.

Structures are written as SMILES. Values joined by “and” are separate entries in the source; they are usually repeats but may differ in a detail not shown here. Equal entries are not always repeated. About 83,000 compounds went through this panel and 20% of them were active in at least one assay; those are over-represented in the sample as a whole.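 Treatment: one concentration, 48 hours, 96-well format. Scoring: percent growth, with anything below 10 considered active.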 Active and inactive are the calls of the source.

One experiment has as its system LOX IMVI melanoma. Briefly: NCI-60 one-dose screen, 48 h (100 = growth as untreated, 0 = no growth, -100 = all killed). Conditions: 10 µM unless noted.
Regarding `O=S(=O)(F)c1cccc(Cl)c1C[P+](c1ccccc1)(c1ccccc1)c1ccccc1`, the growth is 101% (inactive).
Still for that read-out and setting: as for `CN1CCC2(CC1)C(C#N)C(=O)NC(=O)C2C#N` (stereo not drawn), the figure is 100% (inactive).
Take `COc1ccc(N)cc1N`: the growth was 100% (inactive).
Same read-out and setting: as for `Cc1cc(NC(=O)NCCCOc2ccc(N3C(N)=NC(N)=NC3(C)C)cc2Cl)ccc1S(=O)(=O)F`, the figure is 14.4% (inactive); as for `O=[N+]([O-])c1cc(Cl)c(Cl)c([N+](=O)[O-])c1Cl`, -26.2% (active).
On the same count and under the same terms, as for `O=C1c2ccccc2C(=O)N1N1CC1c1ccccc1` (stereo not drawn), the figure is 96.6% (inactive); as for `C#COc1cccc(Nc2ncnc3cc(NC(=O)CF)ccc23)c1`, 36.8% [6.25 µM] (inactive).
Still for that read-out and setting: as for `COc1ccc(/C=C(/C)[N+](=O)[O-])cc1OC`, the figure is -51.5% (active) and -88.8% (active); as for `CC1=C(C)C(=O)O[C@@H]([C@](C)(O)[C@]2(O)CC[C@@]3(O)[C@@H]4C[C@H]5O[C@]56CC=CC(=O)[C@]6(C)[C@H]4CC[C@]23C)C1`, -54.7% (active).
Turning to `COc1c(O)cc2c(c1OC)-c1ccc(SC)c(=O)cc1C(NC(C)=O)CC2` (stereo not drawn), the growth was 15.4% (inactive).
Still for that read-out and setting: as for `O=Cc1cn(Cc2ccccc2)c2ccccc12`, the figure is 79.4% (inactive); as for `O=C(O)C(O)c1ccc(Cl)cc1` (stereo not drawn), 101% (inactive) and 106% (inactive).
Turning to `C[C@H](O)CCC(=O)c1ccoc1`, the growth is 95.5% (inactive).
In the case of `c1ccc2c(c1)sc1ccccc12`, the growth was 93.9% (inactive).
As to `O=C1CN2CCC1CC2`, the growth is 104% (inactive).
On the same count and under the same terms, as for `Cn1cc(C(=O)C[n+]2ccccc2)c2ccccc21`, the figure is 93.2% (inactive).
On the same count and under the same terms, as for `Cc1cc(C(C)(C)C)ccc1O`, the figure is 94.9% (inactive); as for `N#CC(C#N)=Cc1cccc(F)c1`, 98.9% (inactive).

In the next experiment the test system is SK-MEL-28 melanoma. The experiment is described as above. Conditions: 10 µM unless noted.
With `COc1cc2c(cc1OC)[C@@H]1C(=O)c3ccc4c(c3O[C@@H]1CO2)C[C@H](C(C)C)O4`, the growth is 98.5% (inactive).
For the compound `CC(=O)Cc1ccc2c(c1)OCO2`, the growth was 130% (inactive).
Still for that read-out and setting: as for `CCN(CC)CCn1c(=O)n(C)c2ccccc21`, the figure is 114% (inactive); as for `CC(=O)c1cccc(S(=O)(=O)F)c1`, 120% (inactive); as for `Cc1c2ccncc2c(C)c2c1[nH]c1ccccc12`, -96.7% (active).
Regarding `NC(=O)Oc1cc(OC(N)=O)cc(N(CCCl)CCCl)c1`, the growth was 82.5% (inactive).
Turning to `Nc1cccnc1`, the growth is 117% (inactive).
Same read-out and setting: as for `C/C=C(/C)C(=O)O[C@H]1CC[C@@]2(C)[C@@H]3CC[C@H]4[C@]5(O)C[C@H](O)[C@@]6(O)[C@@H](CN7C[C@@H](C)CC[C@H]7[C@@]6(C)O)[C@]5(O)C[C@@]42O[C@@]13O`, the figure is 124% (inactive); as for `C[C@]12CCC(=O)C[C@@H]1CC[C@@H]1[C@@H]2CC[C@]2(C)[C@@H](OC(=O)N(CCCl)N=O)CC[C@@H]12`, 63.1% (inactive).
On the same count and under the same terms, as for `CC1(C)N=C(N)N=C(N)N1c1ccc(CCC(=O)Nc2ccc(S(=O)(=O)F)cc2)cc1`, the figure is 52% (inactive); as for `Cc1c(C)c(N)c(C)c(C)c1N`, 106% (inactive).
Regarding `Cc1ccc(C(=O)O[C@H](C(=O)O)[C@H](OC(=O)c2ccc(C)cc2)C(=O)O)cc1`, the growth is 109% (inactive).
Still for that read-out and setting: as for `O=S(=O)(F)c1cccc(Cl)c1C[P+](c1ccccc1)(c1ccccc1)c1ccccc1`, the figure is 109% (inactive).
The same measure, in the same setting: as for `COc1ccc(N)cc1N`, the figure is 120% (inactive); as for `Cc1cc(NC(=O)NCCCOc2ccc(N3C(N)=NC(N)=NC3(C)C)cc2Cl)ccc1S(=O)(=O)F`, 48.9% (inactive); as for `O=[N+]([O-])c1cc(Cl)c(Cl)c([N+](=O)[O-])c1Cl`, 103% (inactive).
The same measure, in the same setting: as for `O=C1c2ccccc2C(=O)N1N1CC1c1ccccc1` (stereo not drawn), the figure is 108% (inactive); as for `CC1(C)CN=C(NN=C(/C=C/c2ccc(C(F)(F)F)cc2)/C=C/c2ccc(C(F)(F)F)cc2)NC1`, -90.9% (active); as for `Cc1cc[n+](CCc2ccccc2)cc1`, 103% (inactive) and 101% (inactive).
With `CC(Oc1ccc(-c2ccccc2)cc1)C(=O)O` (stereo not drawn), the growth was 110% (inactive).
Turning to `O=S1(=O)OCCO1`, the growth is 100% (inactive).
`C[C@H](O)CCC(=O)c1ccoc1`: the growth is 115% (inactive).
Regarding `Cn1cc(C(=O)C[n+]2ccccc2)c2ccccc21`, the growth is 114% (inactive).
On the same count and under the same terms, as for `Cc1cc(C(C)(C)C)ccc1O`, the figure is 110% (inactive); as for `N#CC(C#N)=Cc1cccc(F)c1`, 111% (inactive).
